Results filed as inconclusive are left out. A number with no mark means an inactive call. Active and inactive are the calls of the source. The call rests on the fitted dose curve; in most records, active means well fitted inhibition curve with a large enough effect; inconclusive means small, poorly fitted or top-dose-only effect; inactive means no such curve, though single readings can be large or run the other way.
assay: Primary fluorescence-based thiol-reactive (MSTI) qHTS assay for identification of artifact compounds. (AID 1845221); conditions: MSTI thiol-reactivity probe, 1 h; series mostly up to 53.8 µM; activity change, negative = thiol reactive: at the top concentration; further: nearly all actives have a fitted effect of over 65% in size;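 on activity change, negative = thiol reactive: thiol-reactive compounds lower the probe fluorescence signal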
In short: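 MSTI probe at 4 uM final in 2% DMSO/PBS pH 7.4; compounds, 1 h at room temperature in dark. Fluorescence Ex/Em 525/598 nm, normalised to Acetyl-MSTI and MSTI, fitted to 4-parameter Hill.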
Potency means the concentration at half of the fitted maximal effect.

Compound | activity change, negative = thiol reactive | Potency
CC1(C(=O)O)CCCC2(C)C3CC4C5CC3(CCC12)CC45C (stereo unspecified) | 29.1% | –
C[C@@H]1O[C@@H](O[C@H]2[C@@H]3C=CO[C@@H](O[C@@H]4O[C@H](CO)[C@@H](O)[C@H](O)[C@H]4O)[C@@H]3[C@@]3(CO)O[C@@H]23)[C@H](O)[C@H](OC(=O)/C=C/c2ccc(O)c(O)c2)[C@H]1O | – | 0.562 µM (active)
O=C(Cn1c2ccccc2c2nc3n(c(=O)c21)CCS3)N1CCCC1 | 40.8% | –
CC12CC(c3ccoc3)OC(=O)C1CCC1(C)C2CCC(O)C1(C)O (stereo unspecified) | – | 16.5 µM (active)
CC1CC(O)/C=C/C(O)/C=C\C(=O)O1 (stereo unspecified) | -10.6% [at 85.7 µM] | –
C[C@@H]1O[C@@H](O[C@H]2[C@H](O[C@H]3[C@H](O[C@H]4CC[C@@]5(C)C(CC[C@]6(C)C5CC=C5[C@@H]7CC(C)(C)C[C@@H](O)[C@]7(C)CC[C@]56C)[C@@]4(C)CO)O[C@H](C(=O)O)[C@@H](O)[C@@H]3O)O[C@H](CO)[C@H](O)[C@@H]2O)[C@H](O)[C@H](O)[C@H]1O (stereo partly specified) | 67.3% [at 11.5 µM] | –
C=C1C(=O)OC2CC(COC(=O)C(C)C)=C(C(C)CCCOC(C)=O)[C@@H](OC(C)=O)C12 (stereo partly specified) | 17.9% [at 25.6 µM] | –
COC(=O)/C=C/c1ccc(O[C@@H]2O[C@H](CO)[C@@H](O)[C@H](O)[C@H]2O)cc1 | 5.3% | –
COc1cc2c(c(OC)c1O)C(c1ccc(O)cc1)C1C(=O)OC3C(COC(=O)C1=C2)OC(CO)(OC1OC(COC(=O)/C=C/c2ccc(OC4OC(C)C(O)C(O)C4O)cc2)C(O)C(O)C1O)C3O (stereo unspecified) | – | 4.5 µM (active)
N#CN1CCC[C@@H](n2nc(-c3ccc(Oc4ccc(F)cc4F)cc3)c(C(N)=O)c2N)C1 | 67.4% | –
OC[C@H]1O[C@@H](OCCc2ccccc2)[C@H](O)[C@@H](O)[C@@H]1O | – | 11.9 µM (active)
O=C(O)CC/C=C\C[C@H]1CO[C@@H](c2ccccc2Cl)O[C@H]1c1ccccc1O | 135% | –
COc1cc(C(=O)OCC2=CCC3C(C(=O)O)=COC(O[C@@H]4O[C@H](CO)[C@@H](O)[C@H](O)[C@H]4O)C23)ccc1O (stereo partly specified) | – | 11.6 µM (active)
CC1(C)C[C@@H]2[C@H](C1)[C@@]1(C)C[C@]13C(O)OC[C@]3(O)[C@H]2O (stereo partly specified) | 1.46% | –
CC/C=C/C=C/C1(C)OC(CC(CO)OC)=CC1=O (stereo unspecified) | 2.06% | –
COc1cc(C)c(C(=O)O[C@@H]2[C@H](O)[C@@H](CO)O[C@H]2n2ccc(=O)[nH]c2=O)c(OC)c1 | 21.8% [at 25.6 µM] | –
CO[C@H]1c2cc(C(C)C)c(O)c(O)c2[C@@]23CCCC(C)(C)C2[C@@H]1OC3=O (stereo partly specified) | – | 1.47 µM (active)
C=C1CC/C=C(/C(=O)O)CCC2C1CC2(C)C (stereo unspecified) | 28.4% | –
COC(=O)C1=COC(OC2OC(CO)C(O)C(O)C2O)C2C(COC(=O)/C=C/c3ccc(O)c(O)c3)C(O)C(O)C12 (stereo unspecified) | – | 2.51 µM (active)
C=C1CCC2[C@@](C)(C(=O)O)CCC[C@@]2(C)[C@@H]1CCc1ccoc1 (stereo partly specified) | 130% | –
COCCN1CCC(C(=O)NO)(S(=O)(=O)c2ccc(Oc3ccc(OC(F)(F)F)cc3)cc2)CC1 | 36.2% | –

Reference: PubChem BioAssay (NCATS)
